The test system of experiment [1] is Plasmodium falciparum Sir2 (PF13_0152, Sir2A). The experiment can be described thus: Plasmodium falciparum Sir2A binding compounds – biochemical, small-molecule microarray, 635 nm fluorescence, primary screen (AID 1098).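 Further: score merges spot fluorescence intensity with its signal-to-noise ratio.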 To be noted: fluorescence 635 nm, higher = more signal.
Experiment [2] can be described thus: probe aDKK1 binding to arrayed compounds – biochemical, biotinylated probe, 635/667 nm fluorescence, primary screen (AID 1099).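 Further: score merges 667nm spot fluorescence with signal to noise across triplicate slides.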 As to conditions: small-molecule microarray, higher = more signal.
Experiment [3] is described as follows: probe aCHRDL2 binding to arrayed compounds – biochemical, biotinylated probe, 635/667 nm fluorescence, primary screen (AID 1100). As to conditions: small-molecule microarray, higher = more signal.
Experiment [4] can be described thus: change in splice reporter luminescence, either direction, cell-based, HEK293, spliceosome inhibition project, primary screen (AID 1101).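 Further: HEK293 cells carrying a splicing-competent luciferase reporter gene; test concentration not given here.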 As to conditions: HEK293 splicing luciferase reporter, 24 h, higher = more signal, called active from +8 up or from −8 down. (A reporter such as luciferase makes a cellular process visible.)
Experiment [5] has as its target Fibroblast growth factor 10 (Homo sapiens) (UniProt O15520). The experiment can be described thus: compounds binding fibroblast growth factor 10 – biochemical, small-molecule microarray, 635 nm fluorescence, primary screen (AID 1102). To be noted: FGF10 binding, fluorescence 635 nm, higher = more signal.
Experiment [6] has as its system glycogen synthase kinase-3 (GSK3A per assay name; protocol says GSK3B). The experiment can be described thus: compounds binding glycogen synthase kinase-3 – biochemical, small-molecule microarray, 635 nm fluorescence, GSK3A, primary screen (AID 1103). Further: the record names both GSK3A and GSK3B. To be noted: fluorescence 635 nm, higher = more signal.
Experiment [7] addresses Epidermal growth factor receptor (Homo sapiens) (UniProt P00533). The experiment can be described thus: compounds binding epidermal growth factor receptor – biochemical, small-molecule microarray, 635 nm fluorescence, primary screen (AID 1104).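 Further: score merges 667 nm emission intensity with spot signal to noise over triplicate slides.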 As to conditions: EGFR binding, higher = more signal.
Experiment [8] deals with Follistatin-related protein 3 (Homo sapiens) (UniProt O95633). The experiment can be described thus: compounds binding follistatin-related protein 3 – biochemical, small-molecule microarray, 635 nm fluorescence, primary screen (AID 1105).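 Further: score merges emission near 667 nm and signal to noise per printed spot across three slides.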 As to conditions: FSTL3 binding, higher = more signal.
Sequence of Follistatin-related protein 3 (Homo sapiens) (O95633 whole entry, looked up): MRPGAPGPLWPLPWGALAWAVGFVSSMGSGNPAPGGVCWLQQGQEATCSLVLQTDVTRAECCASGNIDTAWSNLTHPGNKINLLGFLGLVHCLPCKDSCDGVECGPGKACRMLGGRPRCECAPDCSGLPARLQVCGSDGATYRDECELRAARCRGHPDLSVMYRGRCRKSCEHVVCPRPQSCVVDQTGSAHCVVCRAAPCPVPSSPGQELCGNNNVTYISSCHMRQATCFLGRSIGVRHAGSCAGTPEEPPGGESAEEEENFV
Experiment [9] addresses Dickkopf-related protein 1 (Homo sapiens) (UniProt O94907). The experiment can be described thus: small molecules binding DKK1 protein – biochemical, small-molecule microarray, 635 nm fluorescence scan, primary screen (AID 1106).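 Further: score merges emission near 667 nm with signal to noise over three replicate slides.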 To be noted: higher = more signal.
Experiment [10] relates to Inhibin beta A chain (activin A). The experiment can be described thus: small molecules binding activin A – biochemical, small-molecule microarray, 635 nm fluorescence scan, primary screen (AID 1107).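 Further: mouse activin A protein probed at 4.33 µg/mL on printed slides; score merges bound-protein fluorescence near 667 nm with spot signal-to-noise.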 To be noted: INHBA, higher = more signal.
Experiment [11] has as its system Human papillomavirus type 1a protein E7 (residues 44-93). The experiment can be described thus: small molecules binding HPV E7 44-93 – biochemical, small-molecule microarray, residues 44-93, 635 nm fluorescence, primary screen (AID 1108).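 Further: E7 fragment applied at 1 µg/mL in TBST for 1 h at 4 C; score combines spot fluorescence with its signal to noise ratio.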 To be noted: fluorescence 635 nm, higher = more signal.
Experiment [12] can be described thus: hepatitis C replication reporter changes, two-sided – Huh7 cells, luciferase reporter, HCV replication inhibitor project, primary screen (AID 1109).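 Further: huh7 hepatoma cells harbouring a luciferase neomycin HCV replicon reporter; luciferase luminescence as measure of HCV replicon replication; test concentration not given here.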 To be noted: Huh7 HCV replicon luciferase reporter, 48 h; higher = more signal.
Experiment [13] concerns the target Left-right determination factor 2 (Homo sapiens) (UniProt O00292). The experiment can be described thus: small molecules binding LEFTY2 protein – biochemical, small-molecule microarray, 635 nm fluorescence scan, primary screen (AID 1110). As to conditions: higher = more signal.
The target of experiment [14] is Calmodulin-1 (Homo sapiens) (UniProt P0DP23). The experiment can be described thus: small molecules binding calmodulin-1 with EGTA – biochemical, small-molecule microarray, Cy5-labelled CALM1, profiling panel (AID 1111).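 Further: labelled calmodulin applied in Tris saline Tween buffer holding calcium plus EGTA and DTT.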 As to conditions: Cy5-CALM1 binding fluorescence, higher = more signal.
For experiment [15] the target is unchanged. The experiment can be described thus: small molecules binding Ca-loaded calmodulin-1 – biochemical, small-molecule microarray, Cy5-labelled CALM1, plus calcium, artefact control for SMM control-protein annotation, profiling panel (AID 1112).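 Further: score merges spot fluorescence with signal to noise from triplicate slides.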 As to conditions: Cy5-CALM1 binding fluorescence, higher = more signal.
The nature of experiment [16]: probe aWnt5a binding to arrayed compounds – biochemical, biotinylated probe, 635/667 nm fluorescence, primary screen (AID 1113).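 Further: score merges 667 nm fluorescence intensity with signal-to-noise per printed feature.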 As to conditions: small-molecule microarray, higher = more signal.
The nature of experiment [17]: probe aShh binding to arrayed compounds – biochemical, biotinylated probe, 635/667 nm fluorescence, primary screen (AID 1114).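 Further: probe is biotin-labelled aShh protein from a stem cell growth factor screen; measures binding of labelled protein to compounds printed on the slide; score merges feature fluorescence at 667 nm with signal-to-noise.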 As to conditions: small-molecule microarray, higher = more signal.
Experiment [18] in a line: probe aNog binding to arrayed compounds – biochemical, biotinylated probe, 635/667 nm fluorescence, primary screen (AID 1115).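 Further: probe is biotinylated aNog protein used at 0.15 µg/mL for 1 h at 4 C; z-score combines 667 nm fluorescence of each spot with its signal to noise.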 To be noted: small-molecule microarray, higher = more signal.
Experiment [19] concerns the target Torsin-1A-interacting protein 1 (Homo sapiens) (UniProt Q5JTV8). The experiment can be described thus: compound microarray binding of lysate hLAP1 – cell lysate, small-molecule microarray, COS7 lysate, 635/667 nm fluorescence, primary screen (AID 1116). As to conditions: 635 nm fluorescence, higher = more signal.
The target of experiment [20] is Alpha-bungarotoxin (Bungarus multicinctus) (UniProt P60615). The experiment can be described thus: compounds binding labelled alpha-BTX control protein – biochemical, small-molecule microarray, Alexa647 label, 635/667 nm fluorescence, artefact control for SMM control protein annotation, profiling panel (AID 1117). As to conditions: alpha-BTX-A647 binding fluorescence, higher = more signal.
Sequence of Alpha-bungarotoxin (Bungarus multicinctus) (P60615 whole entry, looked up): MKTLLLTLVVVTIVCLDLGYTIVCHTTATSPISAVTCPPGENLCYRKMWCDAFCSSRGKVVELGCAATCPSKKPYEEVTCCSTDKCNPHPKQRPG

Active and inactive are the calls of the source.

Sequence of Fibroblast growth factor 10 (Homo sapiens) (O15520 whole entry, looked up): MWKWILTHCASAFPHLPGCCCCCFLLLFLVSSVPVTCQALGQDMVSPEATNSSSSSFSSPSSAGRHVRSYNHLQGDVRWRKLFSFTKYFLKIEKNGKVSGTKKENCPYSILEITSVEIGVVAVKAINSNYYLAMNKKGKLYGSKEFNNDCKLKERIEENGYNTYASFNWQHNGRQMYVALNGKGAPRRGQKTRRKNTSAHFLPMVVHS
Sequence of Dickkopf-related protein 1 (Homo sapiens) (O94907 whole entry, looked up): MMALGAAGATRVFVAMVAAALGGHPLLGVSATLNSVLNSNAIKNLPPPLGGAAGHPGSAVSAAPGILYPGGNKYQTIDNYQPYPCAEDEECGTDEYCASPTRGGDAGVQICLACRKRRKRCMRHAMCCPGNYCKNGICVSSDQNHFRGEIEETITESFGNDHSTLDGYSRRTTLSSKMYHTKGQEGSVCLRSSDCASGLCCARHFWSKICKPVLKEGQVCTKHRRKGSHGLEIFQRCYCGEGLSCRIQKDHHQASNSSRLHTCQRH
Sequence of Torsin-1A-interacting protein 1 (Homo sapiens) (Q5JTV8 whole entry, looked up): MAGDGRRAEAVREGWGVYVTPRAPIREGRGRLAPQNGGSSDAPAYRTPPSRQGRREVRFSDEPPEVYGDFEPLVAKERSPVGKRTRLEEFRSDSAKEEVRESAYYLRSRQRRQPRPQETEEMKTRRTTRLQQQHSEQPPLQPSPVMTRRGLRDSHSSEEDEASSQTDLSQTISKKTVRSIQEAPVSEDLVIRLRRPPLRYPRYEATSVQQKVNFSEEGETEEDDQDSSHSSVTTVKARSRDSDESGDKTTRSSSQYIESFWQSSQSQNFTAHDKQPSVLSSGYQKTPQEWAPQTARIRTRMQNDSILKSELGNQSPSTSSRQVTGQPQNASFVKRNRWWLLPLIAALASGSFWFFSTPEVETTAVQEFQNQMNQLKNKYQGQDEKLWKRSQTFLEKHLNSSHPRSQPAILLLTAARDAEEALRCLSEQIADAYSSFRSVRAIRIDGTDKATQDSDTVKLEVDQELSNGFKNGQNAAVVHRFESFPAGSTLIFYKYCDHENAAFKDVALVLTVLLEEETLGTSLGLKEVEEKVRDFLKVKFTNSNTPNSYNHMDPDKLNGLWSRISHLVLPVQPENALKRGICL
Sequence of Left-right determination factor 2 (Homo sapiens) (O00292 whole entry, looked up): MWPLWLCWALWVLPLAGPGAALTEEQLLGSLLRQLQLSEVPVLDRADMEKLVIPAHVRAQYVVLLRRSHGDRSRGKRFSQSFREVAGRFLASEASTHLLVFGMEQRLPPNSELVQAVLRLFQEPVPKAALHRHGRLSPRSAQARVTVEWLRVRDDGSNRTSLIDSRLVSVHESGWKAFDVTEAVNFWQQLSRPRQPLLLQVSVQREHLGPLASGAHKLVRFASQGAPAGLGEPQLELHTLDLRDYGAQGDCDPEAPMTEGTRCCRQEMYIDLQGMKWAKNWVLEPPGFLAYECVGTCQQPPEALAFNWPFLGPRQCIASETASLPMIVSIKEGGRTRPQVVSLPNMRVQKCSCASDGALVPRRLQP
Sequence of Epidermal growth factor receptor (Homo sapiens) (P00533 whole entry, looked up): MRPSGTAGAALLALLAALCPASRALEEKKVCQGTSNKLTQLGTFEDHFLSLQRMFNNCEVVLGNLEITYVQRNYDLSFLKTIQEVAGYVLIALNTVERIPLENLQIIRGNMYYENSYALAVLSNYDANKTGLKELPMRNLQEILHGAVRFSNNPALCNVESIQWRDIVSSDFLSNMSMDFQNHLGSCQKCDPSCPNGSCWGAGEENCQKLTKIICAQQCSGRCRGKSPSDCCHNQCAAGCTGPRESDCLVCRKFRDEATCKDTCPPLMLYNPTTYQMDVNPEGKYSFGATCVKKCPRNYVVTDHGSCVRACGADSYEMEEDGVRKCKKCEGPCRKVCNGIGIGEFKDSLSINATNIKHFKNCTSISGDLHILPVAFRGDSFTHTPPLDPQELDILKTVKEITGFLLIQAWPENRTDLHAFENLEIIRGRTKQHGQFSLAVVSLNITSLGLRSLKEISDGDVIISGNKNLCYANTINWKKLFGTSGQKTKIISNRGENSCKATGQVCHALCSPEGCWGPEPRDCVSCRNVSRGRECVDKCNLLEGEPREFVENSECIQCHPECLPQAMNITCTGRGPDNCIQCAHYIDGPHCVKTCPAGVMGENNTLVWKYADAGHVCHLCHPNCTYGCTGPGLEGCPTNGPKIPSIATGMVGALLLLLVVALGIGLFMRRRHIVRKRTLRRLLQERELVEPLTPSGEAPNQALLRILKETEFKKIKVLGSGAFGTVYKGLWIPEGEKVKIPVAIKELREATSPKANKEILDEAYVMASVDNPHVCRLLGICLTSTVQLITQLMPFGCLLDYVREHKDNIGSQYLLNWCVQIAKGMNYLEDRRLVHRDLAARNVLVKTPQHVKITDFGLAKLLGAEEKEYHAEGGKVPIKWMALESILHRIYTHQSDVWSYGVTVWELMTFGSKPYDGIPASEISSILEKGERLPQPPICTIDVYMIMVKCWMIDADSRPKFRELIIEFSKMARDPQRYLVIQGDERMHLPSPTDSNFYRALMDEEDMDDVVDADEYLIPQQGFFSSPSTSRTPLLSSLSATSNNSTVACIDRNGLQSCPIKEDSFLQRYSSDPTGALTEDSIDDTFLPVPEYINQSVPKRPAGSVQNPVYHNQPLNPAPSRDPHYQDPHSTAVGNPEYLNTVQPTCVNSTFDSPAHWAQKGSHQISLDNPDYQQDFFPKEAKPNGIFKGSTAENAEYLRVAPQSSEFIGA

As to `COCC(=C=CC[C@H](O)c1ccccc1OCCO)C[C@H](O)COCc1ccccc1`, the composite z-score in experiment [1] was 1.54; in [2] it was 0.132; in [3], -0.316; in experiment [5], 1.49; in [6], 0.342; in experiment [7], 0.335. The composite z-score was 0.3 in experiment [8]; -0.06 in experiment [9]; 0.627 in experiment [10]; 1.2 in experiment [11]; 0.0832 in experiment [13]; 0.324 in experiment [14]. Also, the composite z-score was -0.678 in experiment [15]; -0.0685 in experiment [16]; 0.275 in [17]; 0.589 in experiment [18]; 1.36 in experiment [19]; -0.346 in experiment [20]. In addition, the z-score in experiment [4] was -0.111 (inactive); in [12] it was -1.51.

As to `O=C(NCCN1CCOCC1)[C@@H]1c2ccccc2C(=O)N(Cc2ccccc2C(F)(F)F)[C@H]1c1ccc(CO)cc1`, the composite z-score in [1] is 0.99; in experiment [2] it was -0.745; in experiment [3], -0.31; in experiment [5] it was -0.393; in [6], 0.0726; in [7], -1.11. Besides, the composite z-score was -0.708 in experiment [8]; -1.28 in [9]; -0.735 in [10]; 1.01 in [11]; -1.45 in experiment [13]; -0.804 in [14]. Besides, the composite z-score in experiment [15] is -0.56; in experiment [16], -0.145; in experiment [17], -0.73; in experiment [18] it was 0.0703; in experiment [19], -0.851; in experiment [20], -0.755. Also, the z-score was -0.422 (inactive) in [4] and -0.513 in experiment [12].

Take `COC(=O)[C@@]1(Cc2ccc(F)cc2)[C@H]2c3cc(C(=O)N(C)C)n(C)c3C[C@H]2CN1C(=O)c1ccccc1`: the composite z-score in experiment [1] was 0.0911; in experiment [2], 0.903; in experiment [3] it was 0.885; in experiment [5] it was 0.414; in experiment [6] it was -0.489; in [7], -0.286. The composite z-score in experiment [8] is -0.125; in experiment [9], -0.615; in experiment [10], 0.468; in [11], 0.0469; in [13], -0.21; in [14] it was 1.1. The composite z-score came out at 0.815 in experiment [15]; 0.0095 in [16]; 0.705 in experiment [17]; 1.01 in experiment [18]; 0.509 in [19]; 0.0278 in experiment [20]. For the same molecule, the results for the z-score in experiment [4] and in experiment [12] were -0.84 (inactive) and -0.275, respectively.

For the molecule `CCCCCCc1nc(Cc2cc(OC)c(OC)c(OC)c2)cc2c1[Si](C(C)C)(C(C)C)O[C@H]2c1ccccc1`, the composite z-score in [1] is 0.268; in [2] it was -0.333; in experiment [3], -0.511; in experiment [5], 0.351; in experiment [6], 0.124; in [7] it was 0.569. Besides, the composite z-score was 0.594 in experiment [8]; 0.548 in [9]; 0.882 in [10]; 0.192 in experiment [11]; 0.851 in [13]; -0.0875 in experiment [14]. In addition, the composite z-score in [15] was -0.593; in [16], -0.124; in experiment [17], 0.235; in [18], 0.0646; in experiment [19], -0.142; in experiment [20], 0.889. Moreover, the z-score in experiment [4] is -0.189 (inactive); in [12], -2.41.

As to `C=C(/C(=C/C[C@@H](OC(C)=O)c1cccc(OCCO)c1)c1cnc2ccccc2c1)C(C)C`, the composite z-score was 0.85 in experiment [1]; -0.268 in experiment [2]; 0.0363 in experiment [3]; 0.706 in experiment [5]; 0.612 in experiment [6]; 0.324 in experiment [7]. For the same molecule, the composite z-score in [8] is 1.37; in [9], 0.625; in experiment [10] it was 1.56; in [11], 0.858; in experiment [13], 0.54; in experiment [14] it was -0.24. Besides, the composite z-score is -0.51 in [15]; -0.0045 in [16]; -0.0709 in experiment [17]; -0.326 in [18]; 1.02 in experiment [19]; 1.3 in experiment [20]. Moreover, the z-score in [4] was -0.664 (inactive); in experiment [12], -1.96.

`COCCCNC(=O)[C@@H]1c2ccccc2C(=O)N(Cc2ccc(OC(F)(F)F)cc2)[C@H]1c1ccc(CO)cc1`: the composite z-score came out at 0.499 in [1]; 0.21 in experiment [2]; 0.215 in experiment [3]; 0.393 in experiment [5]; 0.723 in experiment [6]; 0.0725 in experiment [7]. The composite z-score was found to be 0.481 in experiment [8]; 0.743 in experiment [9]; 0.639 in [10]; 1.1 in [11]; 0.0983 in experiment [13]; 0.0389 in [14]. Besides, the composite z-score in experiment [15] was -0.269; in [16], 0.0215; in experiment [17] it was -0.0035; in experiment [18] it was -0.553; in experiment [19] it was 0.378; in experiment [20], 0.516. Besides, the z-score in experiment [4] was 0.0366 (inactive); in experiment [12] it was -0.223.

The record behind these values is PubChem BioAssay.
